Data from PubChem BioAssay (Tox21).
Results filed as inconclusive are left out. The source made the active and inactive calls. Unless noted, the call rests on the fitted dose curve; in most records, active means well fitted curve in the direction sought with a large enough effect in the repeat runs; inconclusive means weak or mixed curves; inactive means flat fitted curve, though single readings scatter.

Assays:
[1] = qHTS assay to test for compound auto fluorescence at 535 nm (green) in HEK293 cell free culture (AID 720682)
Outline: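 Fluorescein serves as the green reference fluorophore; each compound's intrinsic emission at 535 nm (excitation 485 nm) is reported as an equivalent amount of that dye, measured in serum-containing DMEM without cells.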

[2] = qHTS assay to test for compound auto fluorescence at 590 nm (red) in HEK293 cell free culture (AID 720683)
Outline: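 Cell-free wells of DMEM with 10% FBS received compound, and intrinsic fluorescence was read at excitation/emission 540/590 nm. Values expressed as equivalence to Rose Bengal sodium.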

[3] = qHTS assay to test for compound auto fluorescence at 590 nm (red) in HepG2 cell free culture (AID 720684)
Outline: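 Compound was pinned into wells holding MEM with 10% FBS and no cells, and red fluorescence was read at Ex/Em 540/590 nm. Signal is expressed as auto fluorescence equivalency relative to Rose Bengal sodium.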

[4] = qHTS assay to test for compound auto fluorescence at 460 nm (blue) in HepG2 cell free culture (AID 720685)
Outline: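 Compound (23 nL) or DMSO pinned into cell-free MEM with 10% FBS; blue fluorescence read at 405/460 nm excitation/emission, expressed as auto-fluorescence equivalency to triamterene.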

[5] = qHTS assay to test for compound auto fluorescence at 535 nm (green) in HepG2 cell free culture (AID 720686)
[6] = qHTS assay to test for compound auto fluorescence at 460 nm (blue) in HepG2 cells (AID 720687)
Outline: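 HepG2 cells in MEM with 10% FBS, attached overnight at 37 C, were exposed to compound or DMSO for 1 hr at 37 C, 5% CO2. Blue fluorescence was read at 405/460 nm, with triamterene as reference fluorophore.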

[7] = biological target: Glucocorticoid receptor (Homo sapiens) (UniProt P04150); assay: qHTS assay to identify small molecule agonists of the glucocorticoid receptor (GR) signaling pathway (AID 720691; active means well fitted activation curve with a large enough effect in the signal ratio in the repeat runs, not every such curve was filed as active; the % refers to the signal ratio)
Outline: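 Reporter read-out: fluorescence intensity following 2 h room-temperature LiveBLAzer B/G FRET substrate loading. Prior step: GR-bla HeLa cells held 4 h, then treated 18 h at 37 C.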

[8] = biological target: Glucocorticoid receptor (Homo sapiens) (UniProt P04150); assay: qHTS assay to identify small molecule antagonists of the glucocorticoid receptor (GR) signaling pathway (AID 720692; active means well fitted inhibition curve with a large enough effect in the signal ratio in the repeat runs, not every such curve was filed as active; the % refers to the signal ratio)
Outline: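 Dexamethasone (5 nM final) stimulated a stably integrated GRE-beta-lactamase reporter in HeLa cells during 18 h co-incubation with compounds; signal was quantified as fluorescence intensity of B/G FRET substrate after 2 h.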

[9] = qHTS assay to test for compound auto fluorescence at 460 nm (blue) in HEK293 cell free culture (AID 720681)
Outline: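 Compounds were added to cell-free DMEM with 10% FBS and fluorescence read directly. The blue channel used 405 nm excitation and 460 nm emission, with triamterene as the reference fluorophore.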

Measured: Potency

Chain of Glucocorticoid receptor (Homo sapiens) (P04150 whole entry, looked up): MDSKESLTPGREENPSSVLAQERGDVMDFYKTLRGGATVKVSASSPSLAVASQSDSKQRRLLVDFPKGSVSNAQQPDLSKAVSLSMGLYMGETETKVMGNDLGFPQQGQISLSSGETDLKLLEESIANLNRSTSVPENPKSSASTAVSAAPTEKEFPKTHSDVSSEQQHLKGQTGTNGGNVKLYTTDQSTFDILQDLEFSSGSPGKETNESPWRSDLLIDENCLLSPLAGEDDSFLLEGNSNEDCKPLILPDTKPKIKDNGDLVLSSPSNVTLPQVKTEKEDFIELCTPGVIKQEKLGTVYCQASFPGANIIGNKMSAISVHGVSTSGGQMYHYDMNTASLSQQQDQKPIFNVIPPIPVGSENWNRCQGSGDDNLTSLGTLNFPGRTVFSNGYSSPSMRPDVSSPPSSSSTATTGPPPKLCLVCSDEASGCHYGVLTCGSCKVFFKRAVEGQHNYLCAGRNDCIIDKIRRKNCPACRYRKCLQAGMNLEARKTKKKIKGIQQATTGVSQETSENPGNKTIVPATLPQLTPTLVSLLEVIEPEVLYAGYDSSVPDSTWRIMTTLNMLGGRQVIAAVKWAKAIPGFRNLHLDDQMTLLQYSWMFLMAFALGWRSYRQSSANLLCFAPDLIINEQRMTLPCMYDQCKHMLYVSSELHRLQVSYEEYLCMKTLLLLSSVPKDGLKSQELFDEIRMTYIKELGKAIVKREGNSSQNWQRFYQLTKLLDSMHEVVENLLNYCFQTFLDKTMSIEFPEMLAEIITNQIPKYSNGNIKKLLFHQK

O=[N+]([O-])c1ccc(Cl)cc1Cl
not listed: [9]
inactive: all other assays above

O=C(NC1CCN(CCc2c[nH]c3ccccc23)CC1)c1ccccc1
not listed: [7] | [8] | [9]
inactive: all other assays above

O=C(O)c1cccc(C(=O)O)c1C(=O)O
inactive: all assays above
